Data as given in PubChem BioAssay (NCI).
Compounds without any hit were thinned out: in the full panel of roughly 83,000, 20% have a hit.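 How to read the values: 0–100, growth inhibition (40 = 60% inhibited); 0, no net growth; -100 to 0, cell death (-40 = 40% of starting cells died; -100 = all dead).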 Unmarked numbers belong to inactive results. Activity calls are given as the source filed them. How the source made its calls: active means growth percent below 10; inactive means the rest.

How the values were obtained:
Test in all cases: NCI-60 one-dose screen, 48 h (100 = growth as untreated, 0 = no growth, -100 = all killed)
Conditions in all cases: 10 µM unless noted
[1] = tested on: DU-145 prostate
[2] = tested on: K-562 leukemia
[3] = tested on: MALME-3M melanoma
[4] = tested on: MDA-MB-231 breast
[5] = tested on: RXF 393 renal
[6] = tested on: SF-268 CNS
[7] = tested on: UACC-257 melanoma
[8] = tested on: M14 melanoma
[9] = tested on: HCT-15 colon
[10] = tested on: HT29 colon
[11] = tested on: SNB-75 CNS
[12] = tested on: SNB-19 CNS
[13] = tested on: U251 CNS
[14] = tested on: SK-MEL-5 melanoma
[15] = tested on: UACC-62 melanoma
[16] = tested on: LOX IMVI melanoma
[17] = tested on: SK-MEL-28 melanoma
[18] = tested on: SF-295 CNS
[19] = tested on: SF-539 CNS
[20] = tested on: PC-3 prostate

Nc1ccc(N2CCOCC2)cc1
growth [1]: 118% | growth [2]: 102% | growth [3]: 86.5% | growth [4]: 96.1% | growth [5]: 108% | growth [6]: 107% | growth [7]: 107% | growth [8]: 94.1% | growth [9]: 103% | growth [10]: 109% | growth [11]: 91.9% | growth [12]: 91.1% | growth [13]: 98% | growth [14]: 92.7% | growth [15]: 86.6% | growth [16]: 104% | growth [17]: 118%

Cc1noc(C)c1-c1cc(O)cc(C(O)c2ccccc2)c1 (stereo unspecified)
growth [1]: 87.5% | growth [2]: 42.1% | growth [3]: 60% | growth [4]: 62.4% | growth [6]: 71.5% | growth [18]: 42.5% | growth [19]: 62.5% | growth [7]: 40.4% | growth [8]: 56% | growth [9]: 36.7% | growth [10]: 34.6% | growth [11]: -13.2% (active) | growth [12]: 52.7% | growth [20]: 48.4% | growth [14]: 54.2% | growth [15]: 31.6% | growth [16]: 27.3% | growth [17]: 61.2%

CC#Cc1nc2ccccc2c(=O)[nH]1
growth [1]: 84.7% | growth [2]: 37.8% | growth [3]: 65.5% | growth [4]: 26.7% | growth [6]: 53.7% | growth [18]: 87.2% | growth [19]: 35.6% | growth [7]: 48.2% | growth [8]: 51.9% | growth [9]: 3.71% (active) | growth [10]: 51.2% | growth [11]: -2.64% (active) | growth [12]: 123% | growth [20]: 61.4% | growth [14]: -10% (active) | growth [15]: 50.1% | growth [16]: -60.1% (active) | growth [17]: 54.3%

CCCCCC(=O)N(CCCC)CCCC
growth [1]: 120% | growth [2]: 94.8% | growth [3]: 96.8% | growth [4]: 99.7% | growth [6]: 115% | growth [18]: 88.2% | growth [19]: 97.4% | growth [7]: 92.1% | growth [8]: 104% | growth [9]: 96.8% | growth [10]: 111% | growth [11]: 86.5% | growth [12]: 92.9% | growth [20]: 99.8% | growth [14]: 98.6% | growth [15]: 94.2% | growth [16]: 110% | growth [17]: 104%

CCCCCCCCCCCCCCCC[N+]1(CC)CCCC1
growth [1]: -92.2% (active) | growth [2]: -34.9% (active) | growth [3]: -49.9% (active) | growth [4]: -61.6% (active) | growth [6]: -57% (active) | growth [18]: -70.1% (active) | growth [19]: -28.4% (active) | growth [7]: -46% (active) | growth [8]: -45% (active) | growth [9]: 22.8% | growth [10]: -65.7% (active) | growth [11]: -37% (active) | growth [12]: -53.9% (active) | growth [14]: -83.6% (active) | growth [15]: -78.3% (active) | growth [16]: -64.1% (active) | growth [17]: -38.6% (active)

O=C(Nc1ccc(F)cc1)Nc1ccc(CCO)cc1
growth [1]: 111% | growth [2]: 103% | growth [3]: 94.3% | growth [4]: 114% | growth [6]: 109% | growth [18]: 105% | growth [19]: 105% | growth [7]: 102% | growth [8]: 117% | growth [9]: 102% | growth [10]: 103% | growth [11]: 72.6% | growth [12]: 107% | growth [20]: 108% | growth [14]: 104% | growth [15]: 107% | growth [16]: 111% | growth [17]: 106%

CCOC(=O)c1nc(Nc2cc(C)[nH]n2)c2ccccc2n1
growth [1]: 109% | growth [2]: 99.9% | growth [3]: 116% | growth [4]: 108% | growth [6]: 101% | growth [18]: 107% | growth [19]: 95.5% | growth [7]: 106% | growth [8]: 80.9% | growth [9]: 73.4% | growth [10]: 103% | growth [11]: 16.9% | growth [12]: 115% | growth [20]: 93.3% | growth [14]: 105% | growth [15]: 91.1% | growth [16]: 97.2% | growth [17]: 93.2%

COc1ccc(/C=N\NC(=O)c2ccncc2)cc1O
growth [1]: 99.4% | growth [2]: 96.4% | growth [3]: 78.9% | growth [4]: 94.8% | growth [6]: 99% | growth [18]: 92.5% | growth [19]: 107% | growth [7]: 89.1% | growth [8]: 101% | growth [9]: 107% | growth [10]: 112% | growth [11]: 74.8% | growth [12]: 95.1% | growth [20]: 106% | growth [14]: 92.5% | growth [15]: 99.8% | growth [16]: 97.2% | growth [17]: 104%

CN1CCCCC1CCN1c2ccccc2Sc2ccc(Br)cc21 (stereo unspecified)
growth [1]: 77.9% | growth [2]: 2.32% (active) | growth [3]: 78.4% | growth [4]: 67.6% | growth [6]: 66.3% | growth [18]: 59.6% | growth [19]: 95.9% | growth [7]: 70.7% | growth [8]: 49.1% | growth [9]: 54.6% | growth [10]: 29.8% | growth [11]: 3.86% (active) | growth [12]: 97.4% | growth [20]: 56.2% | growth [14]: 60.3% | growth [15]: 76.8% | growth [16]: 60% | growth [17]: 68.6%

COc1cccc(-n2cc(-c3nc(Nc4cc(C)[nH]n4)c4ccccc4n3)nn2)c1
growth [1]: 66.4% | growth [2]: 27% | growth [3]: 42.9% | growth [4]: 63.4% | growth [6]: 64.1% | growth [18]: 37.7% | growth [19]: 52.9% | growth [7]: 83.4% | growth [8]: 54.1% | growth [9]: 29.7% | growth [10]: 65.5% | growth [11]: -10.2% (active) | growth [12]: 73.1% | growth [20]: 55.3% | growth [14]: -42% (active) | growth [15]: 50.8% | growth [16]: 66.5% | growth [17]: 64%

CC(=O)Oc1cc2cnc3c4cc(OC(C)=O)c(OC(C)=O)cc4ccc3c2cc1OC(C)=O
growth [1]: 16.6% | growth [2]: 6.46% (active) | growth [3]: 6.96% (active) | growth [4]: 26.3% | growth [6]: 12.2% | growth [18]: 13.9% | growth [19]: -10.8% (active) | growth [7]: 20.6% | growth [8]: 13.9% | growth [9]: 25.1% | growth [10]: 17.4% | growth [11]: -5.27% (active) | growth [12]: 33.9% | growth [20]: 21.6% | growth [14]: 13.1% | growth [15]: -22% (active) | growth [16]: 10.6% | growth [17]: 42.7%

CCCCN(CCCC)CCC(C)(O)c1cc2ccccc2c2ccccc12 (stereo unspecified)
growth [1]: 75% | growth [2]: 15.7% | growth [3]: 30.7% | growth [5]: 87.8% | growth [6]: 57.3% | growth [18]: 79.8% | growth [19]: 103% | growth [7]: 82.8% | growth [8]: 90.7% | growth [9]: 82.2% | growth [11]: 106% | growth [13]: 86.3% | growth [20]: 47.5% | growth [14]: 102% | growth [16]: 45.7% | growth [17]: 121%

CC(=O)OCC1OC(OC2=C(CC=C(Cl)Cl)C(=O)c3ccccc3C2=O)C(OC(C)=O)C(OC(C)=O)C1OC(C)=O (stereo unspecified)
growth [1]: 104% | growth [2]: -12.5% (active) | growth [3]: 51.6% | growth [4]: 69.5% | growth [6]: 88.8% | growth [19]: 90.5% | growth [7]: 94% | growth [8]: 110% | growth [9]: 56.9% | growth [10]: 90.8% | growth [11]: 71.1% | growth [12]: 99.3% | growth [20]: 47.4% | growth [14]: 66.3% | growth [15]: 86.1% | growth [16]: 39.9% | growth [17]: 91.4%

Nc1c(C(=O)Nc2ccccc2Cl)sc2nc3c(cc12)CCCCCC3
growth [1]: 56.3% | growth [2]: 23.3% | growth [3]: -13.3% (active) | growth [5]: -34.6% (active) | growth [6]: 38.4% | growth [18]: 36.6% | growth [19]: 14.3% | growth [7]: 58.4% | growth [8]: 34.5% | growth [9]: 25.8% | growth [10]: 9.39% (active) | growth [11]: -20.3% (active) | growth [13]: 42% | growth [20]: 77.5% | growth [14]: 32.6% | growth [16]: 51% | growth [17]: 57.9%

C(=N\Nc1nnn(Cc2ccccc2)n1)/c1ccccc1
growth [1]: 40% | growth [2]: 29.3% | growth [3]: 24.7% | growth [4]: 98.2% | growth [6]: 46.2% | growth [18]: 31.2% | growth [19]: 41% | growth [7]: 43.9% | growth [8]: 42% | growth [9]: 23.1% | growth [10]: 20.1% | growth [11]: 75% | growth [13]: 31.7% | growth [20]: 51.9% | growth [14]: 32% | growth [15]: 41.5% | growth [16]: 48.8% | growth [17]: 45.4%

CC1(C)OCC2OC3(C(=O)O)OC(C)(C)OC3C2O1 (stereo unspecified)
growth [1]: 104% | growth [2]: 95.9% | growth [3]: 104% | growth [4]: 107% | growth [6]: 101% | growth [18]: 97% | growth [19]: 108% | growth [7]: 90% | growth [8]: 111% | growth [9]: 99.6% | growth [11]: 89.2% | growth [12]: 100% | growth [20]: 106% | growth [14]: 105% | growth [16]: 84.5% | growth [17]: 124%

COc1cccc(NC(=O)c2sc3nc4c(cc3c2N)CN(Cc2ccccc2)CC4)c1
growth [1]: 66.1% | growth [2]: 33.2% | growth [4]: 62.5% | growth [5]: 49.3% | growth [6]: 42.9% | growth [18]: 49.6% | growth [19]: 30.5% | growth [7]: 61.2% | growth [8]: 68.2% | growth [9]: 42.2% | growth [11]: -19.7% (active) | growth [20]: 71.1% | growth [14]: 62.6% | growth [15]: 35.1% | growth [16]: 67.4% | growth [17]: 76.8%

O=[N+]([O-])c1c(F)cccc1Nc1cccc(F)c1
growth [1]: 108% | growth [2]: 95.4% | growth [5]: 102% | growth [6]: 105% | growth [18]: 87% | growth [19]: 102% | growth [7]: 93.2% | growth [8]: 103% | growth [9]: 104% | growth [10]: 97.5% | growth [11]: 81.6% | growth [13]: 105% | growth [20]: 103% | growth [14]: 101% | growth [16]: 102%
